Most compounds without a hit are left out; they make up all but 3.5% or so of the library.
TbPYK inhibitor: blocks Trypanosoma brucei pyruvate kinase; TbPYK enzyme, Kinase-Glo Plus ATP luminescence, 45 min; Potency, µM (top dose mostly 76.8 µM), without a hit: at the top dose activity, negative = inhibition, usual class: inhibitors; hit rate 0.12% among 410,000; note: % is set by controls: 0 for no effect and ±100 for the full control effect; nearly all actives have a fitted effect of over 50% in size
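Enzyme and substrate buffer are dispensed first and compound is pin-transferred. ADP at 130 uM final then starts the reaction, which runs 45 min at room temperature. Detection reagent is added for 10 min before luminescence is imaged.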
NS1 inh: blocks influenza NS1 protein function | hit rate 0.4% among 270,000 | Potency, µM (titrated, usually from 46.1 µM), for the others: top-dose activity, positive = more growth; calls by dose curve; note: actives are rising curves; nearly all actives have a fitted effect of over 50% in size
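S. cerevisiae expressing influenza A NS1, grown in glucose, washed, then diluted 1:100 into pH 6.0 -URA galactose medium with 23 nl compound. Growth recovery read as OD600; NS1-free strain serves as control.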
RE007 growth inh: less growth of the S. pombe RE007 Vpr strain | AID 651644 | Potency, µM (series often up to 92.2 µM), inactives show at the top dose activity change, negative = less growth, hits mostly inhibitors | S. pombe RE007 Vpr strain, BacTiter-Glo ATP luminescence, 24 h | hit rate 0.21% among 360,000; active = well fitted falling curve with a large enough effect; inconclusive = small, poorly fitted or top-dose-only effect; inactive = no such curve, though single readings can be large or run the other way; note: % is set by controls: 0 for no effect and ±100 for the full control effect; nearly all actives have a fitted effect of over 50% in size
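Fission yeast strain RE007, carrying one chromosomally integrated HIV-1 vpr copy, was seeded at OD 0.01 in PMG+AL medium with 23 nL pinned compound. After 24 h at 30 °C and 99% humidity, viability was read by BacTiter-Glo luminescence.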
Sm TGR inh: S. mansoni TGR enzyme inhibition. Potency, µM (series often up to 114 µM), for the others: at the top dose activity change, negative = inhibition, hits mostly inhibitors. purified TGR, DTNB reduction, TNB absorbance 405 nm. hit rate 3% among 360,000; note: % is set by controls: 0 for no effect and ±100 for the full control effect; nearly all actives have a fitted effect of over 60% in size
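Kinetic colorimetric format: TGR-catalysed, NADPH-driven DTNB reduction monitored via TNB absorbance. Enzyme dispensed at 20 nM; compound exposure 15 min at room temperature before reaction start.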
LmPK inh: blocks Leishmania mexicana pyruvate kinase activity; AID 1721; hit rate 0.37% among 290,000; Q27686; Potency, µM (series often up to 57.5 µM), for the others: at the highest dose activity change, negative = inhibition, most hits filed as inhibitors; purified LmPK, Kinase-Glo ATP luminescence, 1 h; note: % is set by controls: 0 for no effect and ±100 for the full control effect
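Pyruvate kinase activity monitored as ATP production (luciferase luminescence). Conditions: 0.1 nM enzyme, 0.5 mM PEP, 0.1 mM ADP, 1 h, RT; normalized against uninhibited and no-enzyme wells.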
Giardia FBPA inh: inhibitors of Giardia lamblia fructose-1,6-bisphosphate aldolase. hit rate 0.71% among 290,000. purified Giardia FBPA. A8B2U2. Potency, µM (doses to about 59.6 µM), inactives show at the top dose activity, negative = inhibition, most hits filed as inhibitors. AID 2451; note: % is set by controls: 0 for no effect and ±100 for the full control effect; nearly all actives have a fitted effect of over 55% in size
Target sequence (A8B2U2 whole entry, looked up): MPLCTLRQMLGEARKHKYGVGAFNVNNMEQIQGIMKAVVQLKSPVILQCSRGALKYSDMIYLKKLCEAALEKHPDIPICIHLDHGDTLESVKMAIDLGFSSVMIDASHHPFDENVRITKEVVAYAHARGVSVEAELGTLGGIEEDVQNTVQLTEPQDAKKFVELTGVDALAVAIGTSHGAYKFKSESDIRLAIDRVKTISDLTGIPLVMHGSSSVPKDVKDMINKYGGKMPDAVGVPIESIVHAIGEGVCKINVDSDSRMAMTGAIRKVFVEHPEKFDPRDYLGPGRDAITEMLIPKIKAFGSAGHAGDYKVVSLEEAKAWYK
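40 nM FBPA preincubated 10 min at RT with compound (up to 57.5 uM final), then substrate plus GAPDH/TPI/NAD/arsenate coupling and diaphorase/resazurin added. Fluorescence read after 20 min at RT, 525/598 nm.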
An asterisk follows results filed as active; ? = inconclusive; / = no result shown; [ ] = another dose, or the depositor's remark. Unless noted, calls come from the whole dose curve; as a rule, active = well fitted curve in the direction sought with a large enough effect; inconclusive = small, poorly fitted or top-dose-only effect, or another doubt; inactive = no such curve, though single readings can be large; an effect the other way counts as inactive or inconclusive. Potency is the fitted concentration of half-maximal effect.

SMILES	TbPYK inhibitor	NS1 inh	RE007 growth inh	Sm TGR inh	LmPK inh	Giardia FBPA inh
COc1cccc(NC(=O)C2CCN(S(=O)(=O)c3c(C)noc3/C=C/c3cccs3)CC2)c1	-1.4%	/	/	10.8%	/	/
CC(=NCc1ccco1)c1c(C)[nH]n(-c2nc3ccccc3s2)c1=O	-4.6%	4.9%	?	-20.0%	-3.0%	1.0%
CC1CCCN(c2ncnc3c2nnn3C)C1 (stereo not drawn)	5.1%	/	/	16.8%	/	/
Oc1ccc(/C=N/Nc2nn3cnnc3c3ccccc23)cc1	-0.3%	-2.3%	-23.3%	-4.3%	14.1µM*	-16.3%
Cc1ccc(C(C)C)c(OCC(=O)Nc2nc3c(s2)CCCC3)c1	-0.9%	/	/	7.4%	/	/
CCc1ccc(NC(=O)CSc2ccc(-c3ccco3)nn2)cc1	-11.3%	/	-3.3%	20µM*	-2.4%	-0.8%
O=C1CC=C2C3CC4N(CCC45c4cc(O)c(O)cc4N1C25)CC3=CCBr (stereo not drawn)	2.82µM*	/	-5.4%	/	/	/
COc1ccc(NS(=O)(=O)c2ccc3[nH]c4c(c3c2)CCCCC4)cc1	2.7%	/	/	-0.4%	/	/
CCC(C(=O)Nc1ccc(C(=O)OC)cc1)n1nc(-c2ccc(C)cc2)c2c(c1=O)CCCC2 (stereo not drawn)	2.1%	/	/	5.2%	/	/
COc1ccc(CCn2c(-c3ccc(OC)cc3)nc3c(c(=O)c4ccccc4n3C)c2=O)cc1	4.2%	5.2%	9.5%	-3.1%	6.2%	7.1%
CCC(O)(CCN1CCCCC1)c1ccccc1 (stereo not drawn)	1.4%	-5.7%	12.5%	13.5%	1.8%	3.3%
O=C(/C=C/c1cccc(O)c1)c1cccnc1	-3.7%	/	-9.5%	?	-5.6%	-4.3%
O=C1CC(c2ccco2)CC(O)=C1C=Nc1cc(Cl)cc(Cl)c1 (stereo not drawn)	-10.9%	-3.7%	-21.7%	17.8µM*	6.5%	-11.6%
Cc1cccc(C)c1N(CCCc1cccnc1)C(=O)[C@@H](C)N	-4.4%	/	/	/	/	/
CCn1nc(C)c(NC(=O)CCCSc2nc(-c3ccco3)cc(C(F)(F)F)n2)c1C	1.5%	2.7%	11.8%	50.1µM*	2.1%	0.5%
Cc1cccc(NC(=O)CN(C)S(=O)(=O)c2ccc3c(c2)CCC(=O)N3)c1C	2.3%	/	/	-0.7%	/	/
O=C(CSc1ncccc1-c1nc2ccccc2[nH]1)NCc1ccco1	-24.7%	10.0%	-7.0%	12.6µM*	5.5%	-25.6%
O=C(O)c1ccc(N2C(=O)CC(N3CCN(c4cccc(Cl)c4)CC3)C2=O)cc1 (stereo not drawn)	-0.3%	5.2%	11.5%	50.1µM*	8.8%	-4.7%
CCCC(=O)c1ccc(CP(=O)(OCC)OCC)o1	-1.0%	-1.5%	2.3%	12.6µM*	-3.4%	2.0%
CCC1=[N+](CC(=O)c2ccc(Br)cc2)CCn2c(C)ccc21	4.8%	7.0%	-14.4%	17.8µM*	-4.2%	-2.7%
CC1=C(c2ccccc2)[N+](=O)C2(CCCC2)N1[O-]	-7.2%	3.9%	-19.1%	10.8%[11.4 µM]	9.0%	4.4%
Cc1ccc(NCC(=O)c2ccc(C)cc2)cc1	6.2%	-16.7%	-26.6%	0.0%	-1.3%	-9.5%
COc1ccc(CNc2cc(C)ccn2)c(O)c1	4.8%	2.2%	0.2%	7.08µM*	4.0%	3.0%
COC(=O)C1C=C2c3cccc4[nH]cc(c34)CC2N(C)C1 (stereo not drawn)	/	15.5%	/	10µM*	-1.1%	?
CCOc1ccc(N2C(=O)CC(N3CCc4ccccc43)C2=O)cc1 (stereo not drawn)	-20.9%	-1.5%	4.9%	-1.7%	1.0%	7.2%
CCOc1cc(/C=N/Nc2nn3cnnc3c3ccccc23)ccc1O	0.2%	5.0%	-7.3%	-1.4%	15.8µM*	-15.5%
Cc1ccc2c(=O)cc(C(=O)Nc3sc4c(c3C(=O)NCC3CCCO3)CCCC4)oc2c1C (stereo not drawn)	0.4%	/	/	2.2%	/	/
